Compounds with a hit are over-represented: about 21% of the library has one in this group of screens.
AMA1-RON2 inh = inhibitors of Plasmodium falciparum AMA1-RON2 interaction; AlphaScreen AMA1-biotinylated RON2 peptide binding; Potency, µM (series often up to 58.2 µM), for inactives: at the highest dose activity change, negative = inhibition, usual class: inhibitors; 360,000 tested, 0.2% active; AID 720542;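 also: potency is read from the fitted curve at half-maximal effect; 0% = vehicle wells and -100% = peptide control; nearly all actives have a fitted effect of over 45% in size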
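AMA1 (3D7) with his tag at 25 nM final met compounds first, then biotinylated RON2 peptide at 25 nM; detection used donor plus acceptor beads, 10 µg/mL apiece, read by AlphaScreen after 30 min at room temperature.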
Cycloheximide cs = affects cycloheximide protein synthesis inhibition readout, counter-screen; cell reporter, cycloheximide protein synthesis inhibition counterscreen; max response, %; AID 2314; 300,000 tested, 12% active; in the data active = max response mostly above about 13%, no sharp cut-off; inactive = mostly below about 14%; also: read at 38.3 µM for the half of the compounds with a filed dose; 0% is about no effect
Shiga inhibitor = Shiga toxin inhibition; Vero cells, Shiga toxin protein synthesis inhibition reporter; inhibition, % at 38.7 µM; 290,000 tested, 9.2% active; AID 2315; in the data active = inhibition mostly above about 28%, no sharp cut-off; inactive = mostly below about 43%; also: 0% is about no effect
Pf growth 48h = P. falciparum growth inhibition at 48 hours (one generation); P. falciparum luciferase growth in erythrocytes, 48 h; 310,000 tested, 5.9% active; Potency, µM (series often up to 28.7 µM), without a hit: top-dose activity change, negative = inhibition, actives largely listed as inhibitors; also: potency is read from the fitted curve at half-maximal effect; % is scaled to controls: 0 for no effect and ±100 for the full control effect
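Compounds are pin-transferred into medium, infected erythrocytes (2% hematocrit, 0.1% parasitemia final) are added, and plates sit one parasite generation at 37 C in 5% CO2. Detection reagent is then added and luminescence measured.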
HCV inh = inhibitors of hepatitis C virus infection; Huh7.5.1 HCVcc-Cre infection, luciferase reporter, 44 h; Potency, µM (highest dose often 41.8 µM), for the others: at the highest dose activity change, negative = inhibition, actives largely listed as inhibitors; 340,000 tested, 3.4% active; AID 651820; also: potency is read from the fitted curve at half-maximal effect; % is scaled to controls: 0 for no effect and ±100 for the full control effect
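Whole-lifecycle infectious HCVcc-Cre system; cells 1,000/well, compound then virus (~0.5 moi) added 4 h after plating, 44 h culture. Luciferase read 15 sec following 15 min substrate incubation, room temp.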
Pf growth 96h = P. falciparum growth inhibition at 96 hours | P. falciparum luciferase reporter growth, 96 h | Potency, µM (titrated, usually from 28.7 µM), for inactives: at the top dose activity change, negative = inhibition, actives largely listed as inhibitors | 320,000 tested, 6.9% active | AID 504834; also: potency is read from the fitted curve at half-maximal effect; % is scaled to controls: 0 for no effect and ±100 for the full control effect
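Cell-based qHTS: luciferase-tagged P. falciparum in erythrocytes (2% hematocrit, 0.05% parasitemia final) incubated with compounds for 96 hours, 37 C, 5% CO2; luciferase detection reagent then added and luminescence measured.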
Active calls of the source: *; u = inconclusive; x = not tested or not shown; ! = not confirmed by another sample; [ ] = dose if it differs, or a comment. Unless noted, calls follow the shape of the dose curve; as a rule, active = well fitted curve in the direction sought with a large enough effect; inconclusive = small, poorly fitted or top-dose-only effect, or another doubt; inactive = no such curve, though single readings can be large; an effect the other way counts as inactive or inconclusive.

SMILES | AMA1-RON2 inh | Cycloheximide cs | Shiga inhibitor | Pf growth 48h | HCV inh | Pf growth 96h
CC(C)C(=O)N1CCN(c2ccc(NC(=O)c3cccs3)cc2Cl)CC1 | -6% | 12 | 25* | u | 10µM* | -1%
O=C(Cc1ccccc1)Nc1ccc(NC(=O)Cc2ccccc2)c(Cl)c1 | 2% | -2 | -4 | 37% | 13% | u
CC(C)(C)OC(=O)NCc1ccc(CNC(=O)c2[nH]cnc2C(=O)Nc2ccccc2F)cc1 | 126% | x | x | x | x | x
COc1ccc(CCNc2oc(-c3ccco3)nc2C#N)cc1 | -11% | 10 | 16 | u | u | u
COC(=O)c1cn(NC(=O)Cc2ccccc2Br)c(=O)c2ccccc12 | -18% | 6 | -15 | 14% | -6% | 11%
COC(=O)C[C@@H]1CC[C@H](NC(=O)Nc2ccc(F)cc2)[C@@H](CO)O1 | 0% | x | x | x | x | x
COc1ccccc1-n1cnc2cc(NC(C)=O)ccc21 | -24% | 1 | -13 | -22% | 10% | x
COc1ccc(C(=O)/C=C/c2ccccc2F)c(OC(=O)c2ccc([N+](=O)[O-])cc2)c1 | -17% | 49* | 60 | 4% | -5% | 0%
COc1ccc(-n2c(COc3cccc4ccccc34)nnc2SCC(=O)NCc2ccco2)cc1 | -15% | 25* | 67 | 2.9µM* | u | -23%
O=C(CCc1nc2ccccc2s1)OCc1ccccc1 | 17%[11.6 µM] | -1 | 20 | -21% | 4% | -4%
COc1n[nH]c(C(=O)Nc2nc3ccccc3s2)c1[N+](=O)[O-] | 113% | 33* | 75* | 23% | 3% | 31%
C/C(O)=c1/cnc2nc3ccccc3n2c1=O | -6% | 14 | 27 | 74% | 12% | 29%
COCC(C)n1c(C)cc(C(=O)COC(=O)c2cc(=O)[nH]c3ccccc23)c1C (configuration not stated) | -1%[11.6 µM] | x | x | x | 6% | x
Fc1ccc(CNc2ncnc3cc(Cl)ccc23)cc1 | 6% | 3 | -4 | u | 10µM* | u
O=c1cc(CO)occ1OCc1cccc(F)c1 | -4% | 14 | 16 | 45% | 3% | 40%
Cc1nc(N)sc1-c1csc(Nc2ccccc2)n1 | -9% | 25* | 52* | 10% | -7% | 3%
Cc1ccc(C(=O)NCCCN2CCOCC2)c(C)c1 | 10% | 20* | 42 | 19% | 19% | -22%
CCNCC(=O)N1c2ccccc2CCc2ccc(NC(=O)OCC)cc21 | 46% | -6 | -10 | 10µM* | -16% | -28%
CCN(C(=O)COC(=O)c1ccc(SC)cc1OC)C1CCS(=O)(=O)C1 (configuration not stated) | -9% | x | x | x | 6% | x
CCN=c1scc(-c2ccc3c(c2)NC(=O)CO3)n1N=C1CCCC1 | 7% | -1 | -12 | u | 16µM* | u
COc1ccccc1NS(=O)(=O)c1cccc(C(=O)N/N=C/c2c(CO)cnc(C)c2O)c1 | u | x | x | 12µM* | u | u
O=C(CC1Sc2ccccc2NC1=O)c1ccc(Br)cc1 (configuration not stated) | -5% | 38* | 58* | 45% | -2% | 49%
CC(C)(C)Sc1ccccc1S(=O)(=O)C(C)(C)C | -1% | 1 | -5 | 25% | -10% | 11%
Nc1nc(-c2ccccn2)nc(N)c1Cc1ccccc1F | -65% | 38* | 78* | u | u | 5.2µM*
O/N=C/c1cc(Br)ccc1OCc1cccc(F)c1 | -2% | 26* | 93 | 46% | u | 118%
SMILES | AMA1-RON2 inh | Cycloheximide cs | Shiga inhibitor | Pf growth 48h | HCV inh | Pf growth 96h
COc1ccc(-n2nnnc2SCC(=O)NCCc2ccc(OC)c(OC)c2)cc1 | 18% | 0 | 13 | -13% | -18% | 5.2µM*
Cc1ccc(-c2nn(-c3ccccc3)cc2CO)o1 | 0% | 34* | 85* | 489% | -13% | 44%
CC(=O)c1cc2c(cc1NS(=O)(=O)c1ccccc1)OCO2 | -11% | -2 | -15 | x | -10% | 13%
CCOC(=O)C1=C(C)N(CCC(=O)O)C(=O)NC1c1ccccc1Cl (configuration not stated) | 2% | x | x | x | 17% | x
CC(=O)Nc1ccc(OS(=O)(=O)c2ccccc2C)cc1 | 2% | 8 | 8 | 20% | 8% | 23%
Cc1cccnc1NC(=O)c1ccc(NS(=O)(=O)c2ccc3[nH]c(=O)[nH]c3c2)cc1 | -3% | x | x | 4% | 19% | 5%
O=C(Cc1cccs1)Nc1nc2ccccc2s1 | -4% | 30* | 111* | 2% | -21% | 100%
C=CCOC(=O)C1=C(C)OC(N)=C(C#N)C1c1ccccc1F (configuration not stated) | -1% | 2 | -9 | x | 2% | x
COC(=O)c1cccc(NC(=O)/C=C/c2cccc([N+](=O)[O-])c2)c1 | 5% | 15* | 52 | 74% | u | 346%
COc1ccc(-c2cn3cccnc3n2)cc1Br | -3%[2.32 µM] | 15* | 99* | 55% | 4% | 22%
Cc1ccc2c(c1)OC(c1ccc3c(c1)OCCO3)CC2=O (configuration not stated) | -10% | 29* | 67* | 124% | u | 208%
O=C(CNC(=S)N(CCCN1CCOCC1)Cc1cccs1)N1CCCC1 | -22% | 1 | -2 | 0% | 20% | 0%
C[C@H](CO)N1C[C@H](C)[C@@H](CN(C)S(=O)(=O)c2ccccc2)Oc2ccc(NC(=O)C3CC3)cc2C1=O | 8% | x | x | x | 7% | x
COc1ccc(OCCN2CCC(C(=O)NC(c3ccc(F)cc3)c3ncccc3C)CC2)cc1 (configuration not stated) | -12% | x | x | x | x | x
Cc1ccc(-c2nc(CS(=O)CC(=O)NCCN(CC(C)C)CC(C)C)c(C)o2)cc1 (configuration not stated) | -1% | 2 | 4 | 8% | 11µM*! | 11%
CCc1sc(C(=O)N2CCc3ccccc32)cc1C | -2% | 66* | 102* | 216% | u | 122%
COc1ccccc1C(=O)Nc1ccc(Cc2ccncc2)cc1 | 0% | 13* | -3 | -12% | u | 4%
COc1ccc(C(=O)/C=C/Nc2ccc(S(=O)(=O)Nc3nc(C)cc(C)n3)cc2)cc1OC | -18% | 16* | -4 | 20% | 31% | u
O=C(COc1ccc([N+](=O)[O-])cc1)Nc1ccc2c(c1)nc1n2CCOC1 | 8% | -2 | -9 | 5% | -18% | u
Cc1ccc(NC(=O)c2ccc(CSc3ccccn3)cc2)cc1 | -17% | 31* | 82* | 41% | u | 26%

Screens: PubChem BioAssay, National Center for Advancing Translational Sciences (NCATS)
